Source: PubChem BioAssay
Rows were chosen to be rich in hits. Some 1.2% of all compounds tested hit in one or more screens of this group.
CCHF vOTU inh = CCHFV vOTU protease inhibitors, primary screen, biochemical, Pep-AMC substrate, fluorescence; inhibition, % at 11.5 µM; 370,000 compounds, 0.55% hits; in the data active = inhibition above about 30%
Rv3671c protease = Rv3671c serine protease inhibitors, primary screen, biochemical, fluorescence polarization, M. tuberculosis H37Rv. P9WHR9. inhibition, % at 5.96 µM. 320,000 compounds, 0.048% hits. AID 2606, 2010; in the data active = inhibition above about 38%;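 note: extracellular domain of Rv3671c used as enzyme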
Target sequence (P9WHR9 whole entry, looked up, the tested form may be a part): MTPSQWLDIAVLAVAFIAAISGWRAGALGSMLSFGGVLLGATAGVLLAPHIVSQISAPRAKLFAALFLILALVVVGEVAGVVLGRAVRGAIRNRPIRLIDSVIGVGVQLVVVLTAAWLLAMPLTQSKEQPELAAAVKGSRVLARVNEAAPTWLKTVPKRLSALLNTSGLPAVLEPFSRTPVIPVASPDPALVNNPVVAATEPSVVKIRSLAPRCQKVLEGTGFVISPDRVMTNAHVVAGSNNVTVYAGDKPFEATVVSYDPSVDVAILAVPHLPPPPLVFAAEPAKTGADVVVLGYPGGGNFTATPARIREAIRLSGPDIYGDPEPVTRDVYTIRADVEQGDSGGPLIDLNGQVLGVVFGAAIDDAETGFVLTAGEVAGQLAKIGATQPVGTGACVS
Mtb bLac sens = beta-lactam sensitization of Mtb H37Rv, H37Rv | M. tuberculosis H37Rv growth with meropenem, percent inhibition | inhibition, % at 25 µM | 330,000 compounds, 0.27% hits | AID 434955, 2010;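 note: growth measured after seven days incubation then overnight dye step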
RecA splice inh = Mtb RecA intein splicing inhibitors, primary screen, biochemical, fluorescence, HTS | Protein RecA (Mycobacterium tuberculosis (strain ATCC 25618 / H37Rv)), P9WHJ3 | cell-free RecA intein splicing | inhibition, % (concentration not given with the values) | 290,000 compounds, 0.75% hits | AID 2221, 2009; in the data active = inhibition above about 30%; inconclusive = no clear call, values can overlap the other calls
Mtb UGM inh = M. tuberculosis UGM enzyme inhibitors, primary screen, biochemical, fluorescence polarization, single point | purified UGM, fluorescence polarization probe displacement | inhibition, % at 10 µM | 320,000 compounds, 0.06% hits | AID 504406, 2011; in the data active = inhibition above about 10%, passing the limit was not always enough; inconclusive = no clear call, values can overlap the other calls
GFP chromo cs = counter-screen: blocks GFP chromophore formation, dose response, counter-screen, biochemical, fluorescence, homogeneous | shares compounds with RecA splice inh | cell-free GFP chromophore formation | AID 434968, 2010 | EC50, µM | 2,100 compounds, 83% hits
Hits are given with their value; . = inactive; ? = inconclusive; / = no result given. Unless noted, the rule behind the calls is not given here.

SMILES	CCHF vOTU inh	Rv3671c protease	Mtb bLac sens	RecA splice inh	Mtb UGM inh	GFP chromo cs
O=S1(=O)c2ccc(N3CCSCC3)cc2Oc2ccccc2CN1Cc1cn(Cc2ccc(C(F)(F)F)cc2)nn1	.	/	/	/	/	/
Cc1ccc(SCc2[nH]nc3c2C(c2ccco2)C(C#N)=C(N)O3)cc1 (stereo unspecified)	.	.	.	73	.	25
COC(=O)C1CN(C#N)N(c2ccc(Cl)cc2)C12c1ccccc1-c1ccccc12 (stereo unspecified)	/	.	.	44	.	9.8
CCCCN1CN2Cc3cc(OC)ccc3C2CS1(=O)=O (stereo unspecified)	.	/	/	/	/	/
Cc1cc(Nc2ccccc2)c2c([N+](=O)[O-])ccc(C)c2n1	.	.	.	71	.	12
O=C(/C=C/c1ccc([N+](=O)[O-])s1)N1CCCC1	.	.	.	.	.	/
COc1ccccc1CC(=O)Nc1ccc(S(=O)(=O)N2CC(C)CC(C)C2)cc1 (stereo unspecified)	.	.	.	/	.	/
CC(=O)N1CCn2c3c(c4cc(C)ccc42)CCCC31 (stereo unspecified)	.	.	.	.	.	/
O=C1CCCC2=C1C(c1ccc3c(c1)OCO3)c1c([nH]n(-c3ccccc3)c1=O)N2 (stereo unspecified)	.	.	.	74	.	14
COc1ccc(-c2cc(-c3nnc(SCC(=O)NC4CCCCC4)n3N)[nH]n2)cc1	.	/	/	/	/	/
CN=C(Nc1cc(C)nn1CCC#N)c1ccccc1	.	.	.	.	.	/
c1ccc(CCNCc2cccs2)cc1	.	/	.	33	.	.
CCOC(=O)c1c(C)sc2c1N(C(=O)CCl)c1cc(Cl)ccc1S2	.	.	.	54.8	.	1.58
COc1ccc(N2CCN(C(=O)c3ccc(Oc4ccc(C(F)(F)F)cn4)cc3)CC2)cc1	.	.	.	31	.	.
Cn1c(NC(=O)c2ccccc2)nc(Cc2ccccc2)c1-c1ccccc1	.	/	/	/	/	/
COC(=O)N1CCCCC1c1cc(C(=O)NCc2ccc(Cl)c(Cl)c2)no1 (stereo unspecified)	.	/	/	/	/	/
COC(=O)CN1C(c2ccc(Cl)cc2)=Nc2ccc(Cl)cc2C1c1ccccc1 (stereo unspecified)	.	.	.	31.7	.	.
CC1=NN(c2ccc(Cl)c(C(=O)O)c2)C(=O)/C1=C\c1ccc(-c2ccc(C(=O)O)cc2)o1	.	/	/	36.5	/	0.806
CSc1nc(-c2ccccc2)nn1C(=O)c1ccc(Cl)cc1	.	.	.	57.3	.	.
CCOc1cc(C(c2c(C)[nH][nH]c2=O)c2c(C)[nH][nH]c2=O)ccc1OCc1ccc([N+](=O)[O-])cc1	.	.	.	99	.	0.33
O=S(=O)(c1ccc(NC(=S)N/N=C/c2ccc(O)c(O)c2)cc1)N1CCOCC1	.	.	.	.	.	/
COc1ccc(N(C(=O)CCl)C(C(=O)NC2CCCCC2)c2cccnc2)cc1 (stereo unspecified)	.	.	.	75	.	11
CCOc1cc(C(c2c(C)[nH][nH]c2=O)c2c(C)[nH][nH]c2=O)cc(Cl)c1O	.	.	.	94.9	.	.
O=C(c1ccccc1Cl)N1CCC(Oc2cccnc2)CC1	.	/	/	/	/	/
[O-][n+]1c2c(nc3c1-c1ccccc1C3O)CCCC2 (stereo unspecified)	/	.	.	41	.	33
SMILES	CCHF vOTU inh	Rv3671c protease	Mtb bLac sens	RecA splice inh	Mtb UGM inh	GFP chromo cs
Nc1c(-c2ccccc2)c(CSc2nc3ccccc3[nH]2)nn1-c1cccc(Cl)c1	.	.	.	37	.	11
CCOc1cc(NC(=O)c2ccccn2)c(OCC)cc1NC(=O)c1ccccc1	.	.	.	.	.	/
Cc1cc(C)cc(Oc2coc3cc(OC(=O)c4cccs4)ccc3c2=O)c1	.	.	.	34	.	.
CC(=O)NCCn1c(SCc2ccccc2C)nc2ccccc2c1=O	.	.	?	32	.	.
Cc1[nH][nH]c(=O)c1C(c1c(C)[nH][nH]c1=O)c1cn(Cc2ccc(F)cc2)c2ccccc12	/	.	.	/	.	/
COC(=O)c1c(C)[nH]c(C(=O)C(C)OC(=O)C2CC(=O)N(c3ccc(C)cc3)C2)c1C (stereo unspecified)	.	.	.	/	.	/
S=C1Cc2ccccc2N1	99.8	/	/	87.7	/	1.24
CCOc1cc(C(c2c(C)[nH][nH]c2=O)c2c(C)[nH][nH]c2=O)ccc1OC(=O)c1cccc([N+](=O)[O-])c1	.	.	.	92	.	0.44
COc1cc(/C=C/c2[nH]c(=O)[nH]c(=O)c2[N+](=O)[O-])cc([N+](=O)[O-])c1O	.	.	.	.	.	/
COC(=O)C[C@H]1CC[C@@H]2[C@H](COc3ccc(NC(=O)C(C)C)cc3C(=O)N2C)O1	.	/	/	/	/	/
CC1(C)Nc2ccc(O)cc2-c2c1ssc2=S	.	.	.	93	.	2.4
CCCc1[nH]nc2c1C1(CCN(C(=O)OCc3ccccc3)CC1)C(C#N)=C(N)O2	.	.	.	.	.	/
CN(Cc1ccccc1)C(=O)OCc1cn(Cc2ccccc2)nn1	.	/	/	/	/	/
Cc1ccc(NC(=O)CN2C(=O)S/C(=C/c3ccc(O)c([N+](=O)[O-])c3)C2=O)cc1C	.	/	/	/	/	/
O=[N+]([O-])c1cc(-c2ccc(C(=S)N3CCOCC3)o2)ccc1Cl	.	.	.	30.9	.	17.6
O=C(/C=C/c1ccccc1Br)c1ccc2c(c1)OCO2	.	.	.	.	.	/
COc1ccc(-c2[nH]nc3c2C(c2ccoc2)C(C#N)=C(N)O3)cc1 (stereo unspecified)	.	.	.	87	.	4.7
CC1=NN(c2ccccc2)C(=O)/C1=C\c1cc(C)n(-c2cccnc2)c1C	.	.	.	33	.	31
Cc1cc(=O)[nH]c(NN=Cc2cc(Br)ccc2O)n1	.	/	/	/	/	/
O=C(O)c1ccc2c3c(ncnc13)-c1ccccc1C2=O	/	.	.	44	.	4.4
CC(=O)c1cc(-c2ccccc2)n(CC(=O)NCc2ccccc2Cl)c1C	.	/	/	/	/	/
O=[N+]([O-])c1cccc(C2=Nn3c(nnc3-c3ccccc3)SC2)c1	.	/	/	/	/	/
COc1ccc(-c2csc(C)n2)cc1	.	.	.	.	.	/
CCOc1ccccc1Oc1coc2cc(OC(=O)c3ccco3)ccc2c1=O	.	.	.	33	.	.
Cc1[nH]nc2c1C1(CCN(Cc3ccccc3)CC1)C(C#N)=C(N)O2	.	.	.	84.9	.	14.1
SMILES	CCHF vOTU inh	Rv3671c protease	Mtb bLac sens	RecA splice inh	Mtb UGM inh	GFP chromo cs
Cc1cc(C(=O)CN2C(=O)c3ccccc3C2=O)c(C)n1C1CC1	.	.	.	98	.	.
O=C1C(Br)=Cc2cccc3cccc1c23	.	.	.	70	.	36
CCCC(=Nc1ccccc1)C1=C(O)C(C(=O)OC)C(C)(C)CC1=O (stereo unspecified)	.	.	.	.	.	/
CS(=O)(=O)c1ncc(Cl)c(C(=O)Nc2ccc(N3CCOCC3)cc2)n1	/	.	.	45.1	.	38
CCOC(=O)N1CCN(C(=O)C[C@H]2C[C@@]3(C(=O)OC)C(=C[C@H](C(C)C)O[C@@H]3C3CC3)N(Cc3cccc4ccccc34)C2=O)CC1	.	/	/	/	/	/
Cc1ccc(C(=O)N2CCC[C@@H]2C(=O)N2CCC[C@H]2C(=O)NCc2ccccc2)cc1	.	/	/	/	/	/
